Reference: the supplement of paper PMC13380429
A number with no mark means an inactive call.

system: Vero E6 infected with SARS-CoV-2; experiment: inhibition of SARS-CoV-2 cytopathic effect; higher = more antiviral protection, active = above 15; details: 10000 nM; 48 h

Row | SMILES | inhibition of SARS-CoV-2 cytopathic effect
1 | O=C(O)Cc1ccc(OCCNC[C@H](O)c2ccccc2)cc1 | 1.01%
2 | C[N+]1(C)CCCC(OC(=O)C(O)(c2ccccc2)c2ccccc2)C1 (stereo not given) [mepenzolate] | 0.49%
3 | O=P(O)(O)C(O)(Cc1cnc2ccccn12)P(=O)(O)O [minodronic-acid] | -1.52%
4 | COc1ccc2cccc(N3CCN(CCNC(=O)c4ccc(F)cc4)CC3)c2c1 | -3.37%
5 | CO/N=C(\C(=O)N[C@@H]1C(=O)N2C(C(=O)OCOC(=O)C(C)(C)C)=C(/C=C\c3scnc3C)CS[C@H]12)c1csc(N)n1 [cefditoren-pivoxil] | -0.51%
6 | Cc1ccc(-c2csc3ncnc(SCCC(=O)O)c23)cc1 | 1.11%
7 | Cn1c2c(c3ccccc31)CCNCC2 | -0.01%
8 | CCOC(=O)c1ccc(C#Cc2ccc3c(c2)C(C)(C)CCS3)nc1 [tazarotene] | 0.98%
9 | C[C@H](CCC(=O)O)[C@H]1CC[C@H]2[C@@H]3[C@@H](O)C[C@@H]4C[C@H](O)CC[C@]4(C)[C@H]3CC[C@]12C [ursodiol] | 0.145%
10 | Nc1nc(OCC2CCCCC2)c2nc[nH]c2n1 | -1.27%
11 | CNC1CC(c2ccc(Cl)c(Cl)c2)c2ccccc21 (stereo not given) [indatraline] | -10.8%
12 | CCCN(CCC)CCc1cccc2c1CC(=O)N2 [ropinirole] | -0.98%
13 | OC(CCN1CCCCC1)(c1ccccc1)C1CC2C=CC1C2 (stereo not given) [biperiden] | -2%
14 | O=C([O-])c1ccccn1.O=C([O-])c1ccccn1.O=C([O-])c1ccccn1.[Cr+3] [chromium-picolinate] | 0.6%
15 | CN1[C@@H]2C[C@@H](O)C[C@H]1[C@@H]1O[C@@H]12 [scopine] | -0.8%
16 | O=c1nc2ccccc2c2n1CC(CN1CCN(c3ccccc3)CC1)N2 (stereo not given) | 5.46%
17 | CC(C)NCC(O)COc1cccc2[nH]ccc12 (stereo not given) [pindolol] | -1.61%
18 | O=C(O)Cc1ccc(CCNS(=O)(=O)c2ccc(Cl)cc2)cc1 [daltroban] | 1.78%
19 | NC[C@H]1O[C@H](O[C@H]2[C@H](O[C@@H]3O[C@H](CO)[C@@H](O)[C@H]3O)[C@@H](O)[C@H](N)C[C@@H]2N)[C@H](N)[C@@H](O)[C@@H]1O [ribostamycin-sulfate] | -0.88%
20 | CC12CCC(C(=O)N(CCCCN3CCN(c4ccccn4)CC3)C1=O)C2(C)C (stereo not given) [piricapiron] | 1.64%

Row | SMILES | inhibition of SARS-CoV-2 cytopathic effect
21 | COc1cccc(C=NCCN=Cc2cccc(OC)c2[O-])c1[O-].[Cl-].[Mn+3] | 14.1%
22 | CC(=O)Nc1nnc(S(N)(=O)=O)s1 [acetazolamide] | -1.25%
23 | CC(=O)Nc1ccc(CC(=O)O)cc1 [actarit] | -0.41%
24 | Fc1ccc(C(OCCN2CCN(CCCc3ccccc3)CC2)c2ccc(F)cc2)cc1 [vanoxerine] | -11.6%
25 | Cc1cccc(Cc2c[nH]cn2)c1C [detomidine] | 2.25%
26 | O=C(NS(=O)(=O)c1ccc(Br)s1)c1ccc(Cl)cc1Cl [tasisulam] | 4.37%
27 | Oc1ccc2c3c1O[C@H]1[C@@H](O)CC[C@@]4(O)[C@@H](C2)N(CC2CCC2)CC[C@]314 [nalbuphine] | 0.06%
28 | CN1C(C)(C)CCCC1(C)C [pempidine] | -2.1%
29 | O=C(O)c1cc(=O)c2c(OCC(O)COc3cccc4oc(C(=O)O)cc(=O)c34)cccc2o1 [cromoglicic-acid] | -0.11%
30 | O=C(O)[C@H]1CC[C@H](c2cc3cccnc3c(-c3cccc(F)c3)n2)CC1 | 1.21%
31 | C=CCNc1ncnc2ccc(Br)cc12 | 0.96%
32 | CCN(CC)CCOCCOC(=O)C(CC)(CC)c1ccccc1 [oxelaidin] | 0.38%
33 | CCOc1ccc(-c2ccc(Cn3c(CC(C)(C)C(=O)O)c(SC(C)(C)C)c4cc(OCc5ccc(C)cn5)ccc43)cc2)cn1 | -0.78%
34 | COc1ccccc1Oc1c(NS(=O)(=O)c2ccc(C)cn2)nc(-c2ccncc2)nc1OC | -4.64%
35 | Cc1cc(NC(=O)C(c2ccccc2)N2CCCc3ccccc32)no1 (stereo not given) | 3.91%
36 | C=C1/C(=C\C=C2/CCC[C@]3(C)[C@@H]([C@H](C)/C=C/C=C/C(O)(CC)CC)CC[C@@H]23)C[C@@H](O)C[C@@H]1O [seocalcitol] | 1.01%
37 | COc1cccc(-n2nc(C(=O)O)cc2-c2ccc(C3CCCCC3)c(Cl)c2)c1 | 6.19%
38 | COc1ccc(CNC(=O)c2sc3nc(C)cc(C)c3c2N)cc1 | 2.28%
39 | CNc1cc2c(Nc3cccc(Br)c3)ncnc2cn1 | -2.22%
40 | CCCNC(=O)NS(=O)(=O)c1ccc(Cl)cc1 [chlorpropamide] | -2.67%
